Laboratory results reported in PubChem BioAssay (NCATS).
Unmarked numbers belong to inactive results. Inconclusive results are not listed. The source made the active and inactive calls. The call rests on the fitted dose curve; in most records, active means well fitted curve in the direction sought with a large enough effect; inconclusive means small, poorly fitted or top-dose-only effect, or another doubt; inactive means no such curve, though single readings can be large; an effect the other way counts as inactive or inconclusive.
Potency means the concentration at half of the fitted maximal effect.

Target: Luciferin 4-monooxygenase (Photinus pyralis) (UniProt P08659)
Assay: Primary firefly luciferase (FLuc) qHTS assay for identification of artifact compounds. (AID 1845220); further: nearly all actives have a fitted effect of over 60% in size;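 on activity change, negative = inhibition: plate controls were DMSO vehicle for no effect and no enzyme for full effect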
Conditions: purified firefly luciferase, luminescence, 5 min; series mostly up to 54.1 µM; activity change, negative = inhibition: at the top concentration
How it was run: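 Enzymatic FLuc inhibition assay: compounds pre-exposed to luciferin/ATP (10 uM each) for 15 min, then purified P. pyralis enzyme at 10 nM added. Read-out: luminescence at 5 min.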
In the case of `O=C(Nc1ncc([N+](=O)[O-])s1)c1ccccc1O`, the Potency was 0.849 µM (active).
With `CC/C(C)=C/C(=O)OC1C(OC2(C)CCC3C(C4C(C)CCC42)C3(C)C)OC(C)C(O)C1O` (stereo not drawn) the “outcome” value was “inactive [at 25.7 µM]”.
In the case of `CC(C)S(=O)(=O)c1ccc2nccc(Nc3ccc4scnc4c3)c2c1`, the “activity change, negative = inhibition” value was 0.696%.
With `C=CC(C)(O)CC[C@@H]1[C@@]2(C)CCCC(C)(C)C2CC[C@@]1(C)O` (stereo partly drawn) the “outcome” value was “inactive”.
With `Cc1c(Cl)cccc1S(=O)(=O)Nc1nc(NCCc2ccccc2)nc2c1CN(Cc1ccccc1)CC2` the “outcome” value was “inactive”.
For `COc1cc2c(cc1OC)CN(C(=O)/C=C/c1c(-c3ccccc3)n(C)c3ncccc13)CC2`, the “activity change, negative = inhibition” value was -0.836%.
With `CC(C)C(C)C(O)C1CC23CC(=O)C4(O)C(=C2CCC3C1C)C=CC1(O)CC(O)CCC14C` (stereo not drawn) the “activity change, negative = inhibition” value was -9.42% [at 25.7 µM].
In the case of `S=C(c1ccc(-c2ccc(Cl)c(Cl)c2)o1)N1CCCCC1`, the Potency was 1.69 µM (active).
For `CN[C@@H]1[C@H](O[C@H]2[C@H](O[C@@H]3[C@@H](O)[C@H](O)[C@@H](N=C(N)N)[C@H](O)[C@H]3N=C(N)N)O[C@@H](C)[C@]2(O)CO)O[C@@H](CO)[C@H](O)[C@H]1O`, the “outcome” value was “inactive”.
For `CCC(C)/C=C(C)/C=C/C1=CC2=C(Cl)C(=O)C(C)(OC(C)=O)C(=O)C2(O)C(OC)O1` (stereo not drawn), the “activity change, negative = inhibition” value was -1.39% [at 25.7 µM].
For `O=C(NCCN1CCN(c2cccc3c2OCCO3)CC1)c1ccc(F)cc1`, the “outcome” value was “inactive”.
In the case of `COc1ccc2cc3c(NC(=O)c4ccco4)nn(C)c3nc2c1`, the “activity change, negative = inhibition” value was -19.4%.
In the case of `Cc1cc2c(F)c(Oc3ncnn4cc(OCC(C)OC(=O)C(C)N)c(C)c34)ccc2[nH]1` (stereo not drawn), the “outcome” value was “inactive”.
In the case of `CCCn1cc2c(nc(NC(=O)Nc3ccc(OC)cc3)n3nc(-c4ccco4)nc23)n1`, the “outcome” value was “inactive”.
With `CC[C@H](C)/C=C(C)/C=C/C1=CC2=CC(=O)[C@]3(C)OC(=O)[C@@H](C(C)=O)[C@@H]3C2=CO1` the “outcome” value was “inactive”.
For `CC[C@@H](Nc1c(Nc2cccc(C(=O)N(C)C)c2O)c(=O)c1=O)c1cc(C(C)C)co1`, the “outcome” value was “inactive”.
For `C=C(NC(=O)C(=C)NC(=O)c1csc(C2=NC3c4csc(n4)C4NC(=O)c5csc(n5)C(C(C)(O)C(C)O)NC(=O)C5CSC(=N5)/C(=C/C)NC(=O)C(C(C)O)NC(=O)c5csc(n5)C3(CC2)NC(=O)C(C)NC(=O)C(=C)NC(=O)C(C)NC(=O)C(C(C)CC)NC2C=Cc3c(C(C)O)cc(nc3C2O)C(=O)OC4C)n1)C(N)=O` (stereo not drawn), the “activity change, negative = inhibition” value was 2.06%.
For `CCC1C(=O)N(C)c2cnc(Nc3ccc(C(=O)NC4CCN(C)CC4)cc3OC)nc2N1C1CCCC1` (stereo not drawn), the “outcome” value was “inactive”.
In the case of `C=C1/C(=C/C=C2\CCC[C@]3(C)[C@@H]([C@H](C)/C=C/[C@H](O)C4CC4)CC[C@@H]23)C[C@@H](O)C[C@@H]1O`, the “outcome” value was “inactive”.
In the case of `CC(C)NC(=O)COc1cccc(-c2nc(Nc3ccc4[nH]ncc4c3)c3ccccc3n2)c1`, the “activity change, negative = inhibition” value was -0.471%.
With `C=C1C(=O)OC2CC(C)C(CCC(C)=O)=CCC12` (stereo not drawn) the “activity change, negative = inhibition” value was 4.27%.
With `COc1ccc2nc3n[nH]c(C)c3c(NCCOCCO)c2c1` the “activity change, negative = inhibition” value was -23.8%.
With `NC(=O)c1cnc(N[C@@H]2CCCC[C@H]2N)nc1Nc1cccc(-n2nccn2)c1` the “activity change, negative = inhibition” value was 2.72%.
In the case of `CCC(C)C(=O)O[C@H]1[C@@H](OC(=O)c2ccoc2)C[C@](C)(O)[C@]23OC(C)(C)[C@H](C[C@H](OC(=O)c4ccoc4)[C@]12COC(C)=O)[C@H]3OC(C)=O` (stereo partly drawn), the “outcome” value was “inactive [at 25.7 µM]”.
For `COc1ccc(-c2c(C)nn3c(NCCN4CCOCC4)cc(C)nc23)cc1OC`, the “outcome” value was “inactive”.
With `CC(C)c1cc(-c2ccc(F)c3ccccc23)nc(N)n1` the “activity change, negative = inhibition” value was 1.44%.
For `C=CC(=O)N1CCC[C@@H](n2nc(-c3cccc(C(=O)Nc4ccc(C(C)C)c(C)c4)c3)c3c(N)ncnc32)C1`, the Potency was 6.75 µM (active).
For `Cc1onc(-c2ccccc2)c1C(=O)N1CCN(c2ccc([N+](=O)[O-])cc2Cl)CC1`, the “activity change, negative = inhibition” value was 0.964%.

Test system: not listed separately
Assay: Primary fluorescence-based thiol-reactive (MSTI) qHTS assay for identification of artifact compounds. (AID 1845221); further: nearly all actives have a fitted effect of over 65% in size;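 on activity change, negative = thiol reactive: thiol-reactive compounds lower the probe fluorescence signal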
Conditions: MSTI thiol-reactivity probe, 1 h; series mostly up to 53.8 µM; activity change, negative = thiol reactive: at the top concentration
How it was run: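 Probe: MSTI 4 uM, PBS pH 7.4, 2% DMSO. Incubation 1 h, RT, light-protected. Readout fluorescence 525/598 nm.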
With `O=C(Nc1ncc([N+](=O)[O-])s1)c1ccccc1O` the Potency was 2.38 µM (active).
In the case of `CC(C)S(=O)(=O)c1ccc2nccc(Nc3ccc4scnc4c3)c2c1`, the “activity change, negative = thiol reactive” value was 117%.
For `C=CC(C)(O)CC[C@@H]1[C@@]2(C)CCCC(C)(C)C2CC[C@@]1(C)O` (stereo partly drawn), the “activity change, negative = thiol reactive” value was -16.6%.
With `Cc1c(Cl)cccc1S(=O)(=O)Nc1nc(NCCc2ccccc2)nc2c1CN(Cc1ccccc1)CC2` the “activity change, negative = thiol reactive” value was 32.1%.
In the case of `COc1cc2c(cc1OC)CN(C(=O)/C=C/c1c(-c3ccccc3)n(C)c3ncccc13)CC2`, the “activity change, negative = thiol reactive” value was -22.1%.
In the case of `Cn1sc(=O)n(Cc2ccccc2)c1=O`, the “activity change, negative = thiol reactive” value was 3.52%.
In the case of `CC(C)C(C)C(O)C1CC23CC(=O)C4(O)C(=C2CCC3C1C)C=CC1(O)CC(O)CCC14C` (stereo not drawn), the “activity change, negative = thiol reactive” value was 46.1% [at 25.6 µM].
In the case of `CN[C@@H]1[C@H](O[C@H]2[C@H](O[C@@H]3[C@@H](O)[C@H](O)[C@@H](N=C(N)N)[C@H](O)[C@H]3N=C(N)N)O[C@@H](C)[C@]2(O)CO)O[C@@H](CO)[C@H](O)[C@H]1O`, the “activity change, negative = thiol reactive” value was 2.78%.
For `O=C(NCCN1CCN(c2cccc3c2OCCO3)CC1)c1ccc(F)cc1`, the “activity change, negative = thiol reactive” value was -14.7%.
In the case of `COc1ccc2cc3c(NC(=O)c4ccco4)nn(C)c3nc2c1`, the “activity change, negative = thiol reactive” value was 149%.
With `Cc1cc2c(F)c(Oc3ncnn4cc(OCC(C)OC(=O)C(C)N)c(C)c34)ccc2[nH]1` (stereo not drawn) the “activity change, negative = thiol reactive” value was 42%.
For `C/C=C/C=C/c1cc2c(C=O)c(O)c(CC=C(C)C)cc2o1`, the Potency was 21.2 µM (active).
For `CC[C@@H](Nc1c(Nc2cccc(C(=O)N(C)C)c2O)c(=O)c1=O)c1cc(C(C)C)co1`, the Potency was 2.38 µM (active).
With `C=C(NC(=O)C(=C)NC(=O)c1csc(C2=NC3c4csc(n4)C4NC(=O)c5csc(n5)C(C(C)(O)C(C)O)NC(=O)C5CSC(=N5)/C(=C/C)NC(=O)C(C(C)O)NC(=O)c5csc(n5)C3(CC2)NC(=O)C(C)NC(=O)C(=C)NC(=O)C(C)NC(=O)C(C(C)CC)NC2C=Cc3c(C(C)O)cc(nc3C2O)C(=O)OC4C)n1)C(N)=O` (stereo not drawn) the “activity change, negative = thiol reactive” value was 27.1%.
For `CCC1C(=O)N(C)c2cnc(Nc3ccc(C(=O)NC4CCN(C)CC4)cc3OC)nc2N1C1CCCC1` (stereo not drawn), the “activity change, negative = thiol reactive” value was -24.7%.
For `CN(C)C(=O)Nc1cc(-c2ccccc2)ccc1N(C)C`, the Potency was 2.38 µM (active).
In the case of `C=C1/C(=C/C=C2\CCC[C@]3(C)[C@@H]([C@H](C)/C=C/[C@H](O)C4CC4)CC[C@@H]23)C[C@@H](O)C[C@@H]1O`, the “activity change, negative = thiol reactive” value was 0.225%.
In the case of `C=C1C(=O)OC2CC(C)C(CCC(C)=O)=CCC12` (stereo not drawn), the “activity change, negative = thiol reactive” value was 5.71%.
In the case of `NC(=O)c1cnc(N[C@@H]2CCCC[C@H]2N)nc1Nc1cccc(-n2nccn2)c1`, the “activity change, negative = thiol reactive” value was 53.2%.
For `CC(C)c1cc(-c2ccc(F)c3ccccc23)nc(N)n1`, the “activity change, negative = thiol reactive” value was 35.8%.
